Values joined by “and” are separate entries in the source; they are usually repeats but may differ in a detail not shown here. Equal entries are not always repeated. More than one record can exist for a structure, and the calls need not agree. Active and inactive are the calls of the source. The calls were made as follows: active = hit-call score of the fitted dose curve at least 0.9, where 1 is the maximum; inactive = score below 0.9.
Columns and labels:
[1] = read-out: CD69, CD69 (gene 969); experiment: BSK_IMphg_CD69: BioMAP Diversity Plus: IMphg Assay for CD69 Biomarker Activity (AID 2284257); conditions: primary human endothelial cells with macrophages
Outline: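 Readout is ELISA for CD69 in primary human venular endothelial cell/macrophage co-culture, taken at 24 h post-dosing. SRB staining of parallel cultures gauged overt cytotoxicity; signal increase versus DMSO defined activity.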

[2] = read-out: Eotaxin 3, CCL26 (gene 10344); experiment: BSK_BF4T_Eotaxin3: BioMAP Diversity Plus: BF4T Assay for Eotaxin 3 Biomarker Activity (AID 2284258); conditions: primary human bronchial epithelial cells with fibroblasts
Outline: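 ELISA measurement of Eotaxin-3 after 24 h chemical exposure in a bronchial epithelial/dermal fibroblast co-culture, with DMSO as baseline. Parallel SRB staining (0.1% SRB after 10% TCA fixation, 560 nm) flagged overt cytotoxicity.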

[3] = read-out: Monocyte Chemoattractant Protein-1 (MCP1), CCL2 (gene 6347); experiment: BSK_BF4T_MCP1: BioMAP Diversity Plus: BF4T Assay for Monocyte Chemoattractant Protein-1 (MCP1) Biomarker Activity (AID 2284259); conditions: primary human bronchial epithelial cells with fibroblasts
Outline: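 MCP-1 ELISA readout taken 24 h after dosing in the BF4T system (bronchial epithelial cells plus dermal fibroblasts). Parallel SRB total-protein staining flagged cytotoxicity; DMSO served as baseline, positive fitting direction.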

[4] = read-out: CD90, THY1 (gene 7070); experiment: BSK_BF4T_CD90: BioMAP Diversity Plus: BF4T Assay for CD90 Biomarker Activity (AID 2284262); conditions: primary human bronchial epithelial cells with fibroblasts
Outline: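 CD90 levels by ELISA after 24 h treatment of human bronchial epithelial cell/dermal fibroblast cultures, analysed versus DMSO. Overt cytotoxicity checked in parallel cultures by sulforhodamine B staining.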

[5] = read-out: Interleukin-8 (IL8), CXCL8 (gene 3576); experiment: BSK_BF4T_IL8: BioMAP Diversity Plus: BF4T Assay for Interleukin-8 (IL8) Biomarker Activity (AID 2284263); conditions: primary human bronchial epithelial cells with fibroblasts
Outline: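 Human bronchial epithelial cells with dermal fibroblasts co-culture; IL-8 measured by ELISA 24 hours after dosing, fitted vs DMSO. Cytotoxicity tracked in parallel cultures by SRB total-protein staining.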

[6] = read-out: Interleukin-1 alpha (IL1a), IL1A (gene 3552); experiment: BSK_BF4T_IL1a: BioMAP Diversity Plus: BF4T Assay for Interleukin-1 alpha (IL1a) Biomarker Activity (AID 2284264); conditions: primary human bronchial epithelial cells with fibroblasts
Outline: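 ELISA read-out of IL-1α from bronchial epithelial cell/dermal fibroblast co-cultures 24 h after compound addition. Increases scored against DMSO negative control. Cytotoxicity monitored by sulforhodamine B staining of parallel cultures.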

[7] = read-out: Decorin, DCN (gene 1634); experiment: BSK_MyoF_Decorin: BioMAP Diversity Plus: MyoF Assay for Decorin Biomarker Activity (AID 2284265); conditions: primary human lung fibroblasts
Outline: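 Human lung fibroblasts in the MyoF system were exposed to compound for 24 h, after which decorin was quantified by ELISA. Activity was fitted in the positive direction relative to DMSO negative control.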

[8] = BSK_MyoF_SRB: Viability Assessment in the BioMAP Diversity Plus: MyoF Assay (AID 2284267); conditions: primary human lung fibroblasts;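 also: total protein by SRB absorbance in parallel cultures as cytotoxicity measure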
Outline: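 In this viability endpoint, fibroblasts from human lung are treated for 24 h, TCA-fixed, SRB-stained (0.1%) and read at 560 nm. Gain of signal relative to DMSO defines activity.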

[9] = read-out: Matrix Metallopeptidase 1 (MMP1), MMP1 (gene 4312); experiment: BSK_MyoF_MMP1: BioMAP Diversity Plus: MyoF Assay for Matrix Metallopeptidase 1 (MMP1) Biomarker Activity (AID 2284268); conditions: primary human lung fibroblasts
Outline: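 ELISA readout of MMP1 in primary human lung fibroblast cultures, 24 h post-dosing. Gain of signal versus DMSO vehicle control defines activity. Parallel SRB staining (0.1% after 10% TCA fixation, 560 nm) flags overt cytotoxicity.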

[10] = read-out: TIMP metallopeptidase inhibitor 1 (TIMP1), TIMP1 (gene 7076); experiment: BSK_MyoF_TIMP1: BioMAP Diversity Plus: MyoF Assay for TIMP metallopeptidase inhibitor 1 (TIMP1) Biomarker Activity (AID 2284269); conditions: primary human lung fibroblasts
Outline: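 Fibroblasts from human lung are dosed with chemical, cultured 24 h, and assayed for TIMP-1 by ELISA. Increases over the DMSO baseline are scored, with SRB total-protein staining run in parallel for cytotoxicity.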

Measured: AC50

CN(Cc1cnc2nc(N)nc(N)c2n1)c1ccc(C(=O)N[C@@H](CCC(=O)O)C(=O)O)cc1
inactive: [1] | [2] | [3] | [4] | [5] | [6] | [7] | [8] | [9] | [10]
active: [5] 2.65 µM

COc1cccc(O)c1
inactive: [7] | [8] | [9] | [10]

C=CC(=O)OCCC(F)(F)C(F)(F)C(F)(F)C(F)(F)C(F)(F)C(F)(F)C(F)(F)C(F)(F)F
inactive: [1] | [2] | [3] | [4] | [5] | [6] | [7] | [8] | [9] | [10]

CCCCCCCCCCCCCCCCCC[N+](C)(C)Cc1ccccc1
inactive: [9]
active: [7] 10 µM | [8] 2.65 µM | [10] 4.88 µM

Cc1cccc2c1ccc1ccccc12
inactive: [7] | [8] | [9] | [10]

Cc1ccc(N=Nc2c(O)ccc3ccccc23)c(C)c1
inactive: [7] | [8] | [9] | [10]

CC(C)(C)c1ccc(O)c(O)c1
active: [8] 33.5 µM | [10] 31.2 µM
inactive: [7] | [9]

C[C@]12CC[C@@H]3c4ccc(O)cc4CC[C@H]3[C@@H]1C[C@@H](O)[C@@H]2O
inactive: [7] | [8] | [9] | [10]

C=COC(=O)C(C)(C)CCCCCC
inactive: [9] | [10]
active: [7] 31.7 µM | [8] 30.9 µM

O=C1OC2(c3ccccc31)c1cc(I)c(O)c(I)c1Oc1c2cc(I)c(O)c1I
active: [7] 2.56 µM | [9] 0.605 µM | [10] 7.73 µM
inactive: [8]

CCOC(=O)CN[C@@H](C(=O)N1CC[C@H]1C(=O)NCc1ccc(/C(N)=N/O)cc1)C1CCCCC1
inactive: [7] | [8] | [9] | [10]

COCN(COC)c1nc(N(COC)COC)nc(N(COC)COC)n1
inactive: [7] | [8] | [9] | [10]

CN(CCO)S(=O)(=O)C(F)(F)C(F)(F)C(F)(F)C(F)(F)C(F)(F)C(F)(F)C(F)(F)C(F)(F)F
active: [5] 0.0245 µM
inactive: [1] | [2] | [3] | [4] | [5] | [6] | [7] | [8] | [9] | [10]

CCCCC(CC)C(=O)OCCOCCOCCOCCOC(=O)C(CC)CCCC (stereo not drawn)
inactive: [7] | [8] | [9] | [10]

O=C(O)CCC(F)(F)C(F)(F)C(F)(F)C(F)(F)C(F)(F)F
inactive: [1] | [2] | [3] | [4] | [5] | [6] | [7] | [8] | [9] | [10]

NC(=NCCCCCCN=C(N)/N=C(\N)Nc1ccc(Cl)cc1)/N=C(\N)Nc1ccc(Cl)cc1
active: [7] 9.05 µM | [8] 4.76 µM | [9] 9 µM | [10] 4.84 µM

O=C1c2ccc(O)c(O)c2C(=O)c2c(O)ccc(O)c21
inactive: [7] | [8] | [9] | [10]

O=C(CC(=O)C(F)(F)C(F)(F)C(F)(F)F)c1cccs1
inactive: [4] | [7] | [8] | [9] | [10]
active: [1] 30 µM | [2] 12.8 µM and 13 µM | [3] 22.9 µM and 10.9 µM | [4] 9.69 µM | [5] 52.8 µM and 55.1 µM | [6] 43 µM and 45 µM

C=CC(C)(CCC=C(C)C)OC(C)=O (stereo not drawn)
inactive: [7] | [8] | [9] | [10]

COC1=CC(=O)C[C@@H](C)[C@]12Oc1c(Cl)c(OC)cc(OC)c1C2=O
inactive: [7] | [8] | [10]
active: [9] 20 µM

Source: PubChem BioAssay (EPA / NIEHS)
